Potency and affinity values are given separately. Results filed as inconclusive are left out. Entries that show only a call come without a potency. Activity calls are given as the source filed them.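 Rule for the calls: active = fitted half-maximal concentration for viability loss no higher than twice the top valid dose, in every repeat run; inconclusive = repeat runs disagree, flat partial loss, or poor curve fit; inactive = the rest.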
Assay: cytotoxicity in IOSE-T80 ovarian epithelial cells, dose response, selectivity assay for PAX8 inhibitor project, cell-based, cherry-pick (AID 687032);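 note: cells exposed to compound for 96 h before reading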
Details: CellTiterGlo ATP luminescence, 96 h; series mostly up to 35 µM

| SMILES | outcome |
| --- | --- |
| C[C@@H]1CCCCO[C@H](CN(C)S(=O)(=O)c2ccc(F)cc2)[C@H](C)CN([C@@H](C)CO)C(=O)c2cc(NS(=O)(=O)c3ccc(Cl)cc3)ccc2O1 | inactive |
| COc1ccccc1C#Cc1ccc2c(c1)O[C@@H](CN(C)Cc1ccncc1)[C@H](C)CN([C@H](C)CO)S2(=O)=O | inactive |
| COc1cccc(-c2ccc3c(c2)[C@H]2[C@H](CCN2S(=O)(=O)c2ccccc2F)[C@@H](CO)N3)c1 | inactive |
| C[C@H](CO)N1C[C@H](C)[C@@H](CN(C)S(=O)(=O)c2ccc(-c3ccccc3)cc2)OCc2cn(nn2)CCCC1=O | inactive |
| C[C@@H]1CCCCO[C@@H](CN(C)Cc2ccc(Cl)c(Cl)c2)[C@@H](C)CN([C@@H](C)CO)C(=O)c2cc(NC(=O)Nc3ccccc3)ccc2O1 | inactive |
| C[C@@H]1CN([C@H](C)CO)C(=O)c2cc(NC(=O)Nc3ccccc3)ccc2O[C@@H](C)CCCCO[C@@H]1CN(C)Cc1ccc(Cl)c(Cl)c1 | inactive |
| C[C@@H]1CCCCO[C@H](CN(C)C(=O)Nc2cccc3ccccc23)[C@H](C)CN([C@@H](C)CO)C(=O)c2cc(NS(=O)(=O)c3ccc(Cl)cc3)ccc2O1 | inactive |
| O=C(CN1C(=O)c2ccccc2S1(=O)=O)c1ccc2c(c1)OCCO2 | inactive |
| COc1cc(-c2cnc3c(NC=O)cc(-c4cccc(NC(C)=O)c4)cn23)cc(OC)c1OC | inactive |
| C[C@@H]1CN([C@H](C)CO)C(=O)c2cc(NC(=O)Nc3ccccc3)ccc2O[C@@H](C)CCCCO[C@H]1CN(C)Cc1ccc(C(F)(F)F)cc1 | inactive |
| C[C@@H]1CN([C@H](C)CO)C(=O)c2cc(NS(=O)(=O)c3ccc(F)cc3)ccc2O[C@@H](C)CCCCO[C@@H]1CN(C)Cc1ccccc1 | inactive |
| C[C@@H]1CN([C@@H](C)CO)C(=O)Cc2cc(NC(=O)CCCCCC(=O)Nc3ccccc3N)ccc2O[C@@H]1CN(C)Cc1ccc(C(F)(F)F)cc1 | inactive |
| O=C(Nc1cccc(F)c1)N1CCCCN2[C@H](CO)[C@@H](c3ccc(C#Cc4ccccc4)cc3)[C@H]2C1 | inactive |
| C[C@@H]1CN([C@H](C)CO)C(=O)c2cc(NC(=O)Nc3ccc(F)cc3)ccc2O[C@@H](C)CCCCO[C@H]1CN(C)Cc1ccc(C(F)(F)F)cc1 | inactive |
| O=C(Nc1ccc(F)cc1)N1CC(=O)N2[C@@H](CO)[C@H](c3ccc(-c4ccc(F)cc4)cc3)[C@@H]2C1 | inactive |
| C[C@@H]1CCCCO[C@H](CN(C)Cc2ccc(C(F)(F)F)cc2)[C@@H](C)CN([C@@H](C)CO)C(=O)c2cc(NC(=O)Nc3ccc(F)cc3)ccc2O1 | inactive |

| SMILES | outcome |
| --- | --- |
| COc1ccc(S(=O)(=O)N(C)C[C@@H]2OCCCC[C@H](C)Oc3ccc(NS(=O)(=O)c4ccccc4)cc3C(=O)N([C@H](C)CO)C[C@H]2C)cc1 | inactive |
| C[C@@H]1CN([C@H](C)CO)C(=O)c2cc(NS(=O)(=O)c3ccc(Cl)cc3)ccc2O[C@@H](C)CCCCO[C@H]1CN(C)C(=O)Nc1ccc(C(F)(F)F)cc1 | inactive |
| COc1ccc(S(=O)(=O)Nc2ccc3c(c2)C(=O)N([C@@H](C)CO)C[C@H](C)[C@@H](CN(C)C(=O)Nc2ccc(F)cc2)OCCCC[C@H](C)O3)cc1 | inactive |
| COc1ccccc1C#Cc1ccc2c(c1)O[C@@H](CN(C)Cc1ccncc1)[C@H](C)CN([C@@H](C)CO)S2(=O)=O | inactive |
| COc1ccc(CN(C)C[C@H]2OCCCC[C@H](C)Oc3ccc(NC(=O)Nc4ccc(C(F)(F)F)cc4)cc3C(=O)N([C@H](C)CO)C[C@H]2C)cc1 | inactive |
| C#CCN(C[C@@H]1[C@@H](OC(=O)NCc2ccccc2F)[C@@H](OC(=O)NCc2ccccc2F)Cn2c(=O)ccc(=O)n21)S(=O)(=O)c1ccc(C)cc1 | inactive |
| C[C@@H]1CCCCO[C@H](CN(C)Cc2ccc(Cl)c(Cl)c2)[C@@H](C)CN([C@@H](C)CO)C(=O)c2cc(NC(=O)Nc3ccccc3)ccc2O1 | inactive |
| Cc1cccc(-c2ccc(C3[C@@H]4CN(C(=O)Nc5ccc(C(F)(F)F)cc5)C[C@H]3N4)cc2)c1 (some centres not stated) | inactive |
| C[C@@H]1CN([C@@H](C)CO)S(=O)(=O)c2ccc(C#Cc3ccncc3)cc2O[C@H]1CN(C)C(=O)Nc1ccc2c(c1)OCO2 | inactive |
| C[C@@H]1CCCCO[C@H](CN(C)Cc2ccc(C(F)(F)F)cc2)[C@@H](C)CN([C@@H](C)CO)C(=O)c2cc(NC(=O)Cc3ccccc3)ccc2O1 | inactive |
| CN1c2ccc(-c3cccc(C#N)c3)cc2[C@H]2[C@H](CCN2S(=O)(=O)c2ccccc2F)[C@H]1CO | inactive |
| C[C@@H]1CN([C@H](C)CO)C(=O)c2cc(NC(=O)Nc3ccc(F)cc3)ccc2O[C@@H](C)CCCCO[C@@H]1CN(C)Cc1ccc(C(F)(F)F)cc1 | inactive |
| C[C@H](CO)N1C[C@H](C)[C@@H](CN(C)C(=O)c2ccc3c(c2)OCO3)Oc2cc(C#Cc3ccccc3F)ccc2S1(=O)=O | inactive |
| C[C@H]1CCCCO[C@H](CN(C)C(=O)Nc2cccc3ccccc23)[C@@H](C)CN([C@@H](C)CO)C(=O)c2cc(NS(=O)(=O)c3ccc(Cl)cc3)ccc2O1 | inactive |
| CCCC#Cc1ccc([C@@H]2[C@@H](C#N)N(C(=O)C3CCCCC3)[C@H]2CO)cc1 | inactive |
| C[C@H]1CN([C@@H](C)CO)C(=O)Cc2cc(NC(=O)NC3CCCCC3)ccc2O[C@@H]1CN(C)Cc1ccc(-c2ccccc2)cc1 | inactive |
